Measurements as given in the GenesisPotency data set.
Among all 110 compounds or so, fewer than 10 were called active.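 How the source made its calls: active means EC50 at or below 33 microM; inactive means the rest.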 These entries were drawn from the full list. Results with a measured potency or affinity are listed apart.

Target: Ammonium transporter MEP2, Saccharomyces cerevisiae (strain ATCC 204508 / S288c) (UniProt P41948)
Experiment: MEP2-GFP expression modulation in yeast, dose response, flow cytometry, KU SAR set, S. cerevisiae (AID 488801)

Chain of Ammonium transporter MEP2, Saccharomyces cerevisiae (strain ATCC 204508 / S288c) (P41948 whole entry): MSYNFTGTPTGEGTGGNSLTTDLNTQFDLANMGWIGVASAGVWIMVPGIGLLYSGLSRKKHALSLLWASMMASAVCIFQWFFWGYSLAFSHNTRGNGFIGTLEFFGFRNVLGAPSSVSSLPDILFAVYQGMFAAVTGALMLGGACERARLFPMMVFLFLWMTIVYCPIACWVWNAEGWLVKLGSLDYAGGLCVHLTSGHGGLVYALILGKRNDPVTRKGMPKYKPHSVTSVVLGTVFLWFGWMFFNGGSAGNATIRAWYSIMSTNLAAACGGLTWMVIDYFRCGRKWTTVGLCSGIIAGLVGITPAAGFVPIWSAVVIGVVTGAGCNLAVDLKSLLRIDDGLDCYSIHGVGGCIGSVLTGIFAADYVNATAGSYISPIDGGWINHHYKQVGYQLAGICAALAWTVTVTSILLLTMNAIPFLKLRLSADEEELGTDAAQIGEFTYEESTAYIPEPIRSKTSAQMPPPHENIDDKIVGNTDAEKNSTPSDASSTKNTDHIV

outcome, inactive:
O=[N+]([O-])c1ccc(O)c2ncccc12
CC(C)(C)c1ccc(NC(=O)COC(=O)c2ccc([N+](=O)[O-])s2)cc1
Nc1nc(NCc2ccco2)nc(Nc2cccc(F)c2)c1[N+](=O)[O-]
CC(C)(C)C(=O)NC(=S)NNC(=O)c1ccc(-c2ccccc2)cc1
CCC(C)Nc1nc(N)c([N+](=O)[O-])c(Nc2cccc(F)c2)n1 (stereo not drawn)
CNc1nc(N)c([N+](=O)[O-])c(Nc2cc(OC)ccc2OC)n1
CNc1nc(N)c([N+](=O)[O-])c(NCc2ccccc2)n1
Nc1nc(Nc2ccccc2F)nc(Nc2cccc(F)c2)c1[N+](=O)[O-]
O=C(CCc1ccccc1)NNC(=S)NC(=O)c1ccccc1
CC(Oc1ccc(Cl)cc1)C(=O)NNC(=S)NC(=O)c1ccco1 (stereo not drawn)
O=[N+]([O-])c1cc(O)c2ncccc2c1
Cc1ccc2nc(Cl)c3nnnn3c2c1
Cc1nn2c(-c3ccncc3)nnc2c2ccccc12
